Compound activity from PubChem.
The list is not random: actives were taken first. Their share in the collection is about 22%.
E-sel TNF inh – E-selectin induction blockers in HUVEC – imaging, immunofluorescence, high content, primary screen; HUVEC TNFa-induced E-selectin immunofluorescence; 120,000 tested, 0.71% active; inhibition, % at 2 µM;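 active = inhibition above the batch mean plus 3 SD, and confirmed as a hit on visual image review, cut at about 43% in these data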
CYP2C19 inhib – blockers of cytochrome P450 2C19 activity – biochemical, luminescence, ADME assay, primary screen. AID 778, 2007. inhibition, % at 5 µM. P33261. 96,000 tested, 21% active. CYP2C19 Supersomes, luciferin-H EGE luminescence, 30 min;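 active = CYP2C19 inhibition above a set limit at 5 µM in the primary screen, cut at about 50% in these data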
CYP2C9 act – human CYP2C9 activators, primary screen, biochemical, luminescence. activation factor at 5 µM. recombinant CYP2C9, luciferin-H conversion; stronger effect = higher value; factor 1 = untreated enzyme, 0 = blocked. 96,000 tested, 1.4% active. Cytochrome P450 2C9 (Homo sapiens), P11712;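 active = activation factor of 2 or more for CYP2C9 at a 5 µM dose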
Target sequence (P11712 whole entry, looked up): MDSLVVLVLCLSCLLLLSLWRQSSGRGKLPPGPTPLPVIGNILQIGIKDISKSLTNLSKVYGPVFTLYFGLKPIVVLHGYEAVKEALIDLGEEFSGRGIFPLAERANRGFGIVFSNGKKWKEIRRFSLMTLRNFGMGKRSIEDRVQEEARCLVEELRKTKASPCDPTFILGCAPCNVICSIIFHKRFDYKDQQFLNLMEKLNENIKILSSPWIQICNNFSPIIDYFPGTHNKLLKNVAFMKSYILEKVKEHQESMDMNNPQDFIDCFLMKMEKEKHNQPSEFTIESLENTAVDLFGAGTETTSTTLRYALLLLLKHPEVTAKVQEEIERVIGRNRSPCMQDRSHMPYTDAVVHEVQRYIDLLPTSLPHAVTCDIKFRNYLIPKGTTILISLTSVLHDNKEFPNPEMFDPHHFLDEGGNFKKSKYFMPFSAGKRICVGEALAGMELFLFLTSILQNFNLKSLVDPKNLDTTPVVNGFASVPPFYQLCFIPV
CYP2C9 inhib – blockers of cytochrome P450 2C9 activity – biochemical, luminescence, ADME assay, primary screen; CYP2C9 Supersomes, luciferin-H conversion; 96,000 tested, 20% active; inhibition, % at 5 µM; P11712;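 active = blocking of liver enzyme CYP2C9 beyond about 50% at 5 µM, limit read from the data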
F-actin modifier – modifiers of F-actin cytoskeleton organization, primary screen, imaging, HUVEC, phalloidin staining, high-content imaging; HUVEC TNFa F-actin phalloidin imaging; inhibition, % at 2 µM; 91,000 tested, 0.18% active; AID 836, 2007;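 active = inhibition above the batch mean plus 3 SD and confirmed as a hit by visual image inspection, cut at about 30% in these data, passing the limit was not always enough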
CYP2C19 activ – human CYP2C19 activators, primary screen, biochemical, luminescence; Cytochrome P450 2C19 (Homo sapiens), P33261; recombinant CYP2C19, luciferin-H EGE luminescence; stronger effect = higher value; 0 = fully inhibited enzyme, 1 = untreated enzyme; activation factor at 5 µM; 96,000 tested, under 10 active;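 active = activation factor of at least 2 at 5 µM in the primary screen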
Large screens that a line does not name were inactive.

CCN(CCCNC(=O)CCCN1C(=O)COc2ccc(C)cc21)c1cccc(C)c1	CYP2C19 inhib 50.3, CYP2C9 inhib 58.3
CCN(CCO)c1ncnc2c1sc1nc(C(C)C)c3c(c12)CC(C)(C)OC3	CYP2C9 inhib 76 (no result: E-sel TNF inh)
CCOc1ccc(C(=O)N2CCN(c3ccccc3)CC2)cc1OCC	none (no result: F-actin modifier)
CCOc1ccc(NC(=O)c2ccccc2NC(=O)CN(C)CC(=O)Nc2ccc(C)cc2)cc1	CYP2C19 inhib 94, CYP2C9 inhib 97
CC(C)(C)c1ccc(C2CC2C(=O)N/N=C\c2cc3ccccc3nc2Cl)cc1 (stereo not given)	CYP2C9 inhib 62
CN(C)S(=O)(=O)Nc1ccc2c(c1)Cc1ccccc1-2	CYP2C9 inhib 94
CCN(CC)S(=O)(=O)c1cccc(C(=O)N[C@H](C(=O)NCc2ccccc2F)C(C)C)c1	CYP2C9 inhib 84.7
COc1ccc(NC(=O)CSc2nc3sc(C)c(C)c3c(=O)n2Cc2ccco2)cc1	CYP2C19 inhib 62, CYP2C9 inhib 79
CCCCCCCCOC(=O)C(NC(=O)CCC(=O)Nc1ccc(S(N)(=O)=O)cc1)C(O)c1ccccc1 (stereo not given)	CYP2C19 inhib 54, CYP2C9 inhib 62
Cc1cc(Nc2ccccc2)c2c([N+](=O)[O-])c(C)cc(C)c2n1	CYP2C19 inhib 78, CYP2C9 inhib 81
O=C(Nc1nnc(C2CC2)s1)C1CCCCN1S(=O)(=O)c1ccccc1 (stereo not given)	none (no result: CYP2C19 inhib, CYP2C9 act, CYP2C9 inhib, F-actin modifier, CYP2C19 activ)
Cc1nn(Cc2ccc(Cl)cc2)c(C)c1NC(=O)c1c(-c2ccccc2)noc1C	none (no result: CYP2C19 inhib, CYP2C9 act, CYP2C9 inhib, CYP2C19 activ)
Cc1cccc(C)c1NC(=O)c1cn(-c2ccccc2)nc1-c1ccccc1	none (no result: CYP2C19 inhib, CYP2C9 act, CYP2C9 inhib, F-actin modifier, CYP2C19 activ)
CS(=O)(=O)N(CC(=O)N1CCCCCC1)Cc1ccc(Cl)cc1	CYP2C19 inhib 93.4
CCc1ccc(CCC(=O)Nc2nccs2)o1	CYP2C19 inhib 58
COCC(C)n1c(SCC(=O)N(C)C2CCS(=O)(=O)C2)nc2ccccc2c1=O (stereo not given)	none (no result: CYP2C19 inhib, CYP2C9 act, CYP2C9 inhib, F-actin modifier, CYP2C19 activ)
COc1ccc(N2C(=O)CC(Sc3nnc(-c4ccccc4)o3)C2=O)cc1 (stereo not given)	none (no result: F-actin modifier)
COc1ccc(/C=C(/C#N)C(=O)Nc2ccccc2C)cc1C(=O)O	none (no result: CYP2C19 inhib, CYP2C9 act, CYP2C9 inhib, F-actin modifier, CYP2C19 activ)
O=C(NCc1cccnc1)c1cccc(C(F)(F)F)c1	CYP2C19 inhib 89
Cc1cccc(-n2c(CNC(=O)c3ccc(S(=O)(=O)N4CCCC4)cc3)n[nH]c2=S)c1	CYP2C19 inhib 53.0
COc1cccc(-c2noc(C3CCCN(C(=O)Cc4ccccc4)C3)n2)c1 (stereo not given)	none
COCCn1c(C)cc(C(=O)CSc2nnc3scc(-c4ccc(Cl)cc4)n23)c1C	none (no result: CYP2C19 inhib, CYP2C9 act, CYP2C9 inhib, CYP2C19 activ)
COC(=O)c1sc(S(=O)(=O)N2CCCCC2)c(C(=O)OC)c1C	CYP2C19 inhib 62 (no result: E-sel TNF inh)
O=C(NCCCN1CCCC1=O)c1cccc(N2CCCC2=O)c1	none
Cc1ccc2nc(-c3sc4nc(C)cc(C)c4c3N)[nH]c2c1	none (no result: CYP2C19 inhib, CYP2C9 act, CYP2C9 inhib, CYP2C19 activ)
COc1ccc(C2C(C(C)=O)=C(O)C(=O)N2CCc2c[nH]c3ccccc23)cc1OC (stereo not given)	CYP2C9 inhib 89
Nc1nnc(SCc2ccc(F)cc2)n1-c1ccccc1	none (no result: CYP2C19 inhib, CYP2C9 act, CYP2C9 inhib, CYP2C19 activ)
O=C(CCCC(=O)N1CCc2ccccc21)N1CCc2ccccc21	none (no result: E-sel TNF inh, F-actin modifier)
CCOCCn1c(COc2ccc(C)cc2)nc2ccccc21	none (no result: CYP2C19 inhib, CYP2C9 act, CYP2C9 inhib, F-actin modifier, CYP2C19 activ)
O=C(CSc1nnc(SCc2cccc3ccccc23)s1)N/N=C/C=C/c1ccccc1[N+](=O)[O-]	none (no result: CYP2C19 inhib, CYP2C9 act, CYP2C9 inhib, F-actin modifier, CYP2C19 activ)
CCN(CC)S(=O)(=O)c1cccc(C(=O)NC(C(=O)Nc2nnc(C)s2)C(C)C)c1 (stereo not given)	CYP2C9 inhib 78.1
CC(C)N(CCc1ccncc1)C(=O)Nc1ccc(Cl)c(Cl)c1	CYP2C19 inhib 99.5, CYP2C9 inhib 99.2
CC(=O)Nc1ccc(S(=O)(=O)N2CCNC(=O)CC2)cc1	none
COCCSc1nnc(NS(=O)(=O)Cc2ccccc2)s1	CYP2C9 inhib 68.5
O=C(Cn1nc(C(F)F)cc1C1CC1)NCCC1=CCCCC1	CYP2C19 inhib 67.5
CC(=O)Nc1ccc2nc(-c3ccccn3)[nH]c2c1	none
CCN(CC)S(=O)(=O)c1ccc(-c2nnc(SCC(=O)N3CCc4ccccc43)o2)cc1	CYP2C9 inhib 65.6 (no result: E-sel TNF inh, F-actin modifier)
O=C(CSCc1ccc(Cl)cc1)NCC1CCCO1 (stereo not given)	none (no result: E-sel TNF inh)
O=C(CCCOc1ccc(Cl)cc1Cl)N1CCCc2ccccc21	none
O=C1c2ccccc2C(=O)N1Cc1nc(-c2cccnc2)no1	none (no result: CYP2C19 inhib, CYP2C9 act, CYP2C9 inhib, CYP2C19 activ)
COC(=O)c1sc(S(=O)(=O)N2CCC(C)CC2)c(C(=O)OC)c1C	none (no result: E-sel TNF inh)
O=C(CCC(=O)OCC(F)(F)C(F)F)Nc1ccc(F)cc1F	none (no result: CYP2C19 inhib, CYP2C9 act, CYP2C9 inhib, F-actin modifier, CYP2C19 activ)
Cc1ccc(CNC(=O)C2CC(c3cccc([N+](=O)[O-])c3)=NO2)cc1 (stereo not given)	CYP2C19 inhib 75
COc1cc([C@H]2[C@@H]3CCCC[C@]3(O)CCN2CC(=O)Nc2ccc(C)cc2C)ccc1O	none (no result: E-sel TNF inh)
CCn1ncc(C2=NOC(C(=O)NCc3ccccc3)C2)c1C (stereo not given)	CYP2C19 inhib 57 (no result: F-actin modifier)
CCOC(=O)CN(C(=O)c1ccccc1)c1ccccc1C	none
CCOC(=O)c1nnn(-c2nonc2N)c1CN(CC)c1ccccc1	CYP2C19 inhib 99, CYP2C9 inhib 89
COc1ccc(CSc2nnnn2-c2ccccc2)cc1	CYP2C19 inhib 96, CYP2C9 inhib 89
CN(CC(=O)N1CCN(c2ccccn2)CC1)S(=O)(=O)c1cccc2nsnc12	none (no result: CYP2C19 inhib, CYP2C9 act, CYP2C9 inhib, F-actin modifier, CYP2C19 activ)
COc1ccc(CCNS(=O)(=O)c2ccc3c(c2)OCCO3)cc1	CYP2C19 inhib 76
CCOC(=O)Cc1csc(NC(=O)CSc2nc(-c3ccccc3)c(C#N)c(=O)[nH]2)n1	none (no result: CYP2C19 inhib, CYP2C9 act, CYP2C9 inhib, F-actin modifier, CYP2C19 activ)
COCCNCC(=O)C12CC3CC(CC(C3)C1)C2	none
CS(=O)(=O)N1CCN(c2ccccc2NC(=O)c2ccc(Cl)cc2)CC1	none
O=CN1CC(=O)N(c2ccccc2)c2c([nH]c3ccccc23)C1	CYP2C19 inhib 79.0 (no result: E-sel TNF inh)
CCNC(=O)CN(CCc1ccccc1)S(=O)(=O)c1ccc(OC)cc1	CYP2C19 inhib 96, CYP2C9 inhib 88 (no result: F-actin modifier)
CCOC(=O)C1CCN(S(=O)(=O)c2ccc(OC)c(Cl)c2Cl)CC1	none
CCOCC(=O)N1CCc2ccccc21	none
Cc1cc(C)c(C(=O)COC(=O)[C@H](C)Nc2ccc(C(F)(F)F)cc2[N+](=O)[O-])c(C)c1	CYP2C19 inhib 79.0, CYP2C9 inhib 90.3
Cc1ccc(NC(=O)CNc2ccc(OC(C)C)cc2)c(C)c1	none (no result: CYP2C19 inhib, CYP2C9 act, CYP2C9 inhib, CYP2C19 activ)
CCN(CC)C(=O)c1cc2sc3ccccc3c2s1	CYP2C9 act 2.4 (no result: E-sel TNF inh, F-actin modifier)
O=C(CN1C(=O)CCSc2ccccc21)Nc1ccccc1	CYP2C19 inhib 92, CYP2C9 inhib 70 (no result: E-sel TNF inh, F-actin modifier)
COCCn1cnc2c1c(=O)n(CC(=O)Nc1cc(C)on1)c(=O)n2Cc1ccccc1	none
COc1cccc(CN2C(=O)C3CCCN3c3ccc(S(=O)(=O)N4CCOCC4)cc32)c1 (stereo not given)	CYP2C9 inhib 62.2
COc1ccccc1-n1c(SCC(N)=O)nnc1-c1ccccc1	none
O=C(NNc1c2ccccc2nc2ccccc12)c1ccc(O)cc1O	CYP2C19 inhib 65.8, CYP2C9 inhib 70.8
O=C(CSc1ncn[nH]1)N1N=C2/C(=C/c3ccco3)CCCC2C1c1ccco1 (stereo not given)	CYP2C19 inhib 88, CYP2C9 inhib 94
Cc1ccc(Nc2c3c(nc4ncnn24)CCC3)cc1	CYP2C19 inhib 60
CCn1c(SCC(=O)Nc2cc(C)on2)nnc1-c1ccco1	CYP2C19 inhib 53.3
